According to the supplement of paper PMC12067093, “Discovery and optimisation of a covalent ligand for TRIM25 and its application to targeted protein ubiquitination” (Chemical Science, 2025):
About 21,000 targets were measured; listed, in parts, are those with the largest changes and a random draw of the rest.

Compound: CC1Cc2ccccc2N1C(=O)C1CCCN(C1)C(=O)CCl (mixture of isomers) [TRIM25 ligand 11 (diastereomer mixture)]
Experiment: probe-labelled cysteine peptide fold change vs DMSO (competition) (log2 fold change); higher = less target engagement (more negative = stronger competition)
Settings: THP-1, incubation time: 4 h
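Also: competitive chemoproteomic profiling in live THP-1 cells with an iodoacetamide desthiobiotin (IA-DTB) probe, comparing probe-labelled peptide intensities in compound-treated cells against DMSO-treated controls.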

UniProt Q9C0B0, sequence (Q9C0B0 whole entry, looked up): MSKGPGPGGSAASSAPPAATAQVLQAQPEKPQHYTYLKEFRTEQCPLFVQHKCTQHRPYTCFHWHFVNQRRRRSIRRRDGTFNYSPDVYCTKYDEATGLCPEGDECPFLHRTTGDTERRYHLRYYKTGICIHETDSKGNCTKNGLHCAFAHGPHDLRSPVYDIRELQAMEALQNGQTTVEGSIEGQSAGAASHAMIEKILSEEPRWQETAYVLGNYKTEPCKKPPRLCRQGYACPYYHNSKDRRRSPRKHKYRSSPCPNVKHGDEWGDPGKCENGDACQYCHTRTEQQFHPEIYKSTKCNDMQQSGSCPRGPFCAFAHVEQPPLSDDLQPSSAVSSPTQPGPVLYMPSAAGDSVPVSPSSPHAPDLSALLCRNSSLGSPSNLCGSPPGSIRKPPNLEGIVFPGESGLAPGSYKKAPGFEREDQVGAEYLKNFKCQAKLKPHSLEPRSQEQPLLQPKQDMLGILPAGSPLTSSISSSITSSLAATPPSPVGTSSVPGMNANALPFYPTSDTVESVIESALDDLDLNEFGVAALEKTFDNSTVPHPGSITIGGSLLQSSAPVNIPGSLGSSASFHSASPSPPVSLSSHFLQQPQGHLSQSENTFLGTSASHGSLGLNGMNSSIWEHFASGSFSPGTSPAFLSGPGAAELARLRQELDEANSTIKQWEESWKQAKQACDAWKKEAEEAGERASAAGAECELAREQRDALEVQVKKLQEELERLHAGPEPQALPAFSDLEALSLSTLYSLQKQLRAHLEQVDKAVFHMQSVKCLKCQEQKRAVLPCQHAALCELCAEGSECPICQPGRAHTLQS
UniProt Q96QT4, sequence (Q96QT4 whole entry, looked up): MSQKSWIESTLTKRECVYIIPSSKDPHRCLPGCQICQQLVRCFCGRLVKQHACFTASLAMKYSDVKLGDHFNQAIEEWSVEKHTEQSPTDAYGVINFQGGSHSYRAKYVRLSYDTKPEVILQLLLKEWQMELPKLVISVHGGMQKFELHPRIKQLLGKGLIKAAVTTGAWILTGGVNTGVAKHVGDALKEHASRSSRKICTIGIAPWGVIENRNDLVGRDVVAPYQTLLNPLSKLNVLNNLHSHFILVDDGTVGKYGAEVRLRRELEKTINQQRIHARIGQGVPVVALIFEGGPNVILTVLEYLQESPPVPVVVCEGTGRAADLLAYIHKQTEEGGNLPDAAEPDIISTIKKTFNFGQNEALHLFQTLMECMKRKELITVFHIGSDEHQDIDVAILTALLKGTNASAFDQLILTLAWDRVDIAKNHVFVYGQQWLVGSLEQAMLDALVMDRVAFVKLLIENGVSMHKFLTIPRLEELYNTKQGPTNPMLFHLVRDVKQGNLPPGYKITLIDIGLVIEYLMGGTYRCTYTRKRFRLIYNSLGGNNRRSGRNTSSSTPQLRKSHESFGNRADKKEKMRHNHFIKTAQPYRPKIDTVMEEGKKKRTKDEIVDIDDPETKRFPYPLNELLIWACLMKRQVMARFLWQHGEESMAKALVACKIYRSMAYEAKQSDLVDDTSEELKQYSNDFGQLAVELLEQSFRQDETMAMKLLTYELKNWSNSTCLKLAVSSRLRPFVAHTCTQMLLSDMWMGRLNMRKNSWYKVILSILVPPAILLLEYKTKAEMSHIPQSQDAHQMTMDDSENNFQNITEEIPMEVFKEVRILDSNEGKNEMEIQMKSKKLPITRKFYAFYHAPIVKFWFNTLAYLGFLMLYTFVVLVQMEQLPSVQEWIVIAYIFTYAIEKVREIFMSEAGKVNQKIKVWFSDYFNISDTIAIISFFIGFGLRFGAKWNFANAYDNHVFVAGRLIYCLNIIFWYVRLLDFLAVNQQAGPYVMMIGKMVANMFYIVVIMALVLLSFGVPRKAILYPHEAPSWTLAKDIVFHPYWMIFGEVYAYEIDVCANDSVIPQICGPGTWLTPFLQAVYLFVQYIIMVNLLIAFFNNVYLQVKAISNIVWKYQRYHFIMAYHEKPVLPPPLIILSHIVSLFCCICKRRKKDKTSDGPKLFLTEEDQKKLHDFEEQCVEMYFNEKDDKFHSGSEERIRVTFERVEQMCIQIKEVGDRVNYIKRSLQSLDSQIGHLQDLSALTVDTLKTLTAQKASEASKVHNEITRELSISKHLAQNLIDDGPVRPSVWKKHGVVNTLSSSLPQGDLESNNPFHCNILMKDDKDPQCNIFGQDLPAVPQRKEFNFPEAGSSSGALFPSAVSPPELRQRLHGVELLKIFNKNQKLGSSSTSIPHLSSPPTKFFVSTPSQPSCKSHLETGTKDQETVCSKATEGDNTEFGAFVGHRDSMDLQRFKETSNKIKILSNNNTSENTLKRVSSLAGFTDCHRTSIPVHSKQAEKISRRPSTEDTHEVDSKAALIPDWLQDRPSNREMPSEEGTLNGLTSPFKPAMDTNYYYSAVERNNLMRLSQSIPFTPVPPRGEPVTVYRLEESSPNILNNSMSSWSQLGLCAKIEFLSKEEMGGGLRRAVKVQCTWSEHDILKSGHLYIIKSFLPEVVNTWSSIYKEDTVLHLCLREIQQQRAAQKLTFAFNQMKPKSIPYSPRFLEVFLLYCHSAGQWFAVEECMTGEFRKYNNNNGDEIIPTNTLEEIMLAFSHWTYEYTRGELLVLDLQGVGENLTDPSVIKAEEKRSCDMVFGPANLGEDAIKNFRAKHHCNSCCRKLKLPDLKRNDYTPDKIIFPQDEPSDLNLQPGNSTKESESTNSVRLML
UniProt O75717, sequence (O75717 whole entry, looked up): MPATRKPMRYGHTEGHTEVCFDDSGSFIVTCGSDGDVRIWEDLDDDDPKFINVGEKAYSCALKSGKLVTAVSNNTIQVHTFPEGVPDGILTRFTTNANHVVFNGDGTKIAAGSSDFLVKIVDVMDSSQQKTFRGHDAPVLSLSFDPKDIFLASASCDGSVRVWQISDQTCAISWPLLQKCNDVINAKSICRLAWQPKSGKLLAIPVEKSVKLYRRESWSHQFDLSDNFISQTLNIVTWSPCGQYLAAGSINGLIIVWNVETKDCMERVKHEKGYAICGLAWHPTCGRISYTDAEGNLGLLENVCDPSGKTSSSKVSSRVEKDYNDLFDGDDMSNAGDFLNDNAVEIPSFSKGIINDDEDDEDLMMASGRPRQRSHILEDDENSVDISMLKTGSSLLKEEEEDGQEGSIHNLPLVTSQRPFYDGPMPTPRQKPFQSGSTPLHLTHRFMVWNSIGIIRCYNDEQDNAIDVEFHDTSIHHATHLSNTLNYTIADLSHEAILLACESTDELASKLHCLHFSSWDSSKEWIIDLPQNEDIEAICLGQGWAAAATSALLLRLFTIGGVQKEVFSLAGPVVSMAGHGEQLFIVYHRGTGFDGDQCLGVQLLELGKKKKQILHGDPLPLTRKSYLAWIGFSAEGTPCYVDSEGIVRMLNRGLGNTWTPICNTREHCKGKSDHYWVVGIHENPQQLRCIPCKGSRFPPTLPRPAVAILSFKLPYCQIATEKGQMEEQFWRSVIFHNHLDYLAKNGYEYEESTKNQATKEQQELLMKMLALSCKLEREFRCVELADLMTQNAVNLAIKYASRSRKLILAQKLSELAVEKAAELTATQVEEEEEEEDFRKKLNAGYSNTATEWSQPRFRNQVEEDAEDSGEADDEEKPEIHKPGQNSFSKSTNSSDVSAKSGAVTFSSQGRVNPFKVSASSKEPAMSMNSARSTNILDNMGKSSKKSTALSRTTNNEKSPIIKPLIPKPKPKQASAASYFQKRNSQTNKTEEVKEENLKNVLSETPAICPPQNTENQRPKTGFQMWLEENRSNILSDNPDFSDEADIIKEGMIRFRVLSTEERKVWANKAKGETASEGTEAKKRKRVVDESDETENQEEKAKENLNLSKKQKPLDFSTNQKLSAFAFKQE
UniProt O94967, sequence (O94967 whole entry, looked up): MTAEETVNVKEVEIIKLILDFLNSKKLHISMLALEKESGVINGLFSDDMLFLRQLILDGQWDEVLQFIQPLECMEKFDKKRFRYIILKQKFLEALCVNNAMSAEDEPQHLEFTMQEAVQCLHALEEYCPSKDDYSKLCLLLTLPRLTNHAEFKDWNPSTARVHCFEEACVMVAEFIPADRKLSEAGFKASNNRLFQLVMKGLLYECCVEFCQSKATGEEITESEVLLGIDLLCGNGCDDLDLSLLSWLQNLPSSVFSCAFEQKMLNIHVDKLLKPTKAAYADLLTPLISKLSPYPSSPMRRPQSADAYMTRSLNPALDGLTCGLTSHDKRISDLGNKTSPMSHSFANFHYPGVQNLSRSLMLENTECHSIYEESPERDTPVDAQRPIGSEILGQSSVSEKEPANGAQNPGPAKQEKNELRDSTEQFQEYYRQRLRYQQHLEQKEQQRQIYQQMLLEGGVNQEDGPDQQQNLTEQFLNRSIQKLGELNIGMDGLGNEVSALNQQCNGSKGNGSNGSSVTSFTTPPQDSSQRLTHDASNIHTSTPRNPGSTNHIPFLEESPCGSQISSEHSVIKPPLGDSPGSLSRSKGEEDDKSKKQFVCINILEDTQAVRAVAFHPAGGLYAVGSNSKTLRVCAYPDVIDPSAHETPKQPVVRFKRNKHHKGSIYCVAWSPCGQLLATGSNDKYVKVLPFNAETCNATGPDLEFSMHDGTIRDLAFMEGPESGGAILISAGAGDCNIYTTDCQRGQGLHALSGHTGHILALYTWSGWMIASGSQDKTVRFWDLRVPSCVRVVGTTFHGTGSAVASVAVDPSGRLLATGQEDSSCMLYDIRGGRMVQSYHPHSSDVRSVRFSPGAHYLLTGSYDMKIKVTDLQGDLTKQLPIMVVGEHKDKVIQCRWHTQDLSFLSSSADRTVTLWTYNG
UniProt Q96FX7, sequence (Q96FX7 whole entry): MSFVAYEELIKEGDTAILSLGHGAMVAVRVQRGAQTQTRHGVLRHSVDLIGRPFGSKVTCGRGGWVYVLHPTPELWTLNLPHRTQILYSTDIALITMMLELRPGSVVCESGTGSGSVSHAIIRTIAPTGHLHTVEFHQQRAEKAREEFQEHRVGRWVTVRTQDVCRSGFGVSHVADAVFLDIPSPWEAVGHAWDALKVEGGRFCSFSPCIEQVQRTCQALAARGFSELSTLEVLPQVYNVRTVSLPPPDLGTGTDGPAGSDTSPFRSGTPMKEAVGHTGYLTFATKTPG

Target	probe-labelled cysteine peptide fold change (10 µM)	probe-labelled cysteine peptide fold change (50 µM)
WDR70_Q9NW82_383_QAHDSGTDTSCVTFSYDGNVLASR (UniProt Q9NW82)	0.312	-0.591
UBA7_P41226_223_DGDLVTFSGIEGMVELNDCDPR (UniProt P41226)	0.000986	0.0382
USP19_O94966_1017_LEDKGDTPLELGDDCSLALVWR (UniProt O94966)	-0.14	-0.0111
WAPL_Q7Z5K2_891_ALQHCEELIQQYNR (UniProt Q7Z5K2)	0.739	0.496
TUBA1B_P68363_213_SKLEFSIYPAPQVSTAVVEPYNSILTTHTTLEHSDCAFMVDNEAIYDICRR<|>TUBA4A_P68366_213_SKLEFSIYPAPQVSTAVVEPYNSILTTHTTLEHSDCAFMVDNEAIYDICRR<|>TUBA1A_Q9BQE3_213_SKLEFSIYPAPQVSTAVVEPYNSILTTHTTLEHSDCAFMVDNEAIYDICRR (UniProt Q9BQE3+P68366+P68363)	0.181	-0.0591
WDR12_Q9GZL7_185_ALHCCR (UniProt Q9GZL7)	0.0665	0.103
UHRF1_Q96T88_497_TAEQSCDQK (UniProt Q96T88)	0.0456	-0.184
TXNRD1_Q16881_577_IICNTK (UniProt Q16881)	0.634	0.851
TTLL12_Q14166_418_WGEDNHWICK (UniProt Q14166)	0.0917	0.0468
WDR47_O94967_672_GSIYCVAWSPCGQLLATGSNDK (UniProt O94967)	-0.126	-0.567
UIMC1_Q96RL1_121_AIAESLNSCRPSDASATR (UniProt Q96RL1)	0.14	-0.0493
VCPIP1_Q96JH7_207+219_SQECLIPVHVDGDGHCLVHAVSR (UniProt Q96JH7)	-0.42	-1.06
UFC1_Q9Y3C8_116_ICLTDHFK (UniProt Q9Y3C8)	-0.127	-0.0548
TTC37_Q6PGP7_1162_CLLTSAIYALQGR (UniProt Q6PGP7)	-0.13	-0.0818
UBE2E1_P51965_131_IYHCNINSQGVICLDILK (UniProt P51965)	0.0832	0.188
UNC45A_Q9H3U1_503_ALVGLCK (UniProt Q9H3U1)	0.0324	0.188
UBR2_Q8IWV8_1360_ILSDEDKPLFGPLPCR (UniProt Q8IWV8)	-0.139	-0.289
WDR37_Q9Y2I8_329_TANLYDVETSELVHSLTGHDQELTHCCTHPTQR (UniProt Q9Y2I8)	0.0866	-0.193
UBR5_O95071_1382+1386_LDCFTHCLIVK (UniProt O95071)	0.374	0.564
UAP1L1_Q3KQV9_50_AALLAELALLEPEALREHCR (UniProt Q3KQV9)	0.0804	0.0782
VPS11_Q9H270_586_EAPGCR (UniProt Q9H270)	0.694	1.1
USP40_Q9NVE5_50_NQGGTCYLNSLLQTLHFTPEFR (UniProt Q9NVE5)	-0.26	-0.513
UBR7_Q8N806_99+101_CDCGNSK (UniProt Q8N806)	-0.0898	-0.168
UBR1_Q8IWV7_1726_LHLVWQQHCIIEEIAR (UniProt Q8IWV7)	-0.0216	0.0386
TTC27_Q6P3X3_374_NNPVHTLTEVELLAFTSCLLSQPK (UniProt Q6P3X3)	0.253	0.421
VPS29_Q9UBQ0_36+41_IQHILCTGNLCTK (UniProt Q9UBQ0)	0.0402	-0.0827
TTC4_O95801_174_HFAEAVNWCDEGLQIDAK (UniProt O95801)	-0.0931	0.216

Target	probe-labelled cysteine peptide fold change (10 µM)	probe-labelled cysteine peptide fold change (50 µM)
TRMT1_Q9NXH9_376_FSAACGPPVTPECEHCGQR (UniProt Q9NXH9)	0.157	0.015
VPS13C_Q709C8_2276+2289_GIEHSLIEENCGVVVESIQVTLECGLGHR (UniProt Q709C8)	0.105	-0.00969
WT1_P19544_385_HTGVKPFQCK (UniProt P19544)	-0.144	-0.103
TRMT1_Q9NXH9_351_QALVFQCVGCGAFHLQR (UniProt Q9NXH9)	0.147	0.318
UNK_Q9C0B0_299+308_CNDMQQSGSCPR (UniProt Q9C0B0)	0.0296	-0.132
TXNL1_O43396_135+137+149_AGCECLNESDEHGFDNCLR (UniProt O43396)	-0.02	-0.634
VRK3_Q8IV63_128_TSCSPQK (UniProt Q8IV63)	0.0233	-0.142
VPS45_Q9NRW7_359_NLLEVSEVEQELACQNDHSSALQNIK (UniProt Q9NRW7)	0.273	-0.0913
UBE2O_Q9C0C9_598_VQSCPDPAVYGVVQSGDHIGR (UniProt Q9C0C9)	-0.0239	-0.0974
TTYH3_Q9C0H2_486_CENTPLIGR (UniProt Q9C0H2)	-0.0936	-0.00547
TTC28_Q96AY4_726_ALGNLGDIFICK (UniProt Q96AY4)	0.224	0.1
USP34_Q70CQ2_2033_CQVADMK (UniProt Q70CQ2)	0.0209	0.0671
WDR11_Q9BZH6_411_NSSSGVSPLYSPVSFCGIPVGVLQNK (UniProt Q9BZH6)	-0.0944	-0.0348
WDR7_Q9Y4E6_326_ELLICPPVTR (UniProt Q9Y4E6)	0.0845	0.185
WDFY1_Q8IWB7_189_LEQNTCSVITTLK (UniProt Q8IWB7)	0.462	0.551
VPS72_Q15906_163_GPHCERPLTQEELLR (UniProt Q15906)	0.0992	-0.085
VASP_P50552_7_SETVICSSR (UniProt P50552)	0.55	0.717
VPS51_Q9UID3_226_AIQDDCQVITAR (UniProt Q9UID3)	-0.0611	0.0255
WDFY4_Q6ZS81_878_QVMCEAGLLGTLMASCHR (UniProt Q6ZS81)	0.0899	-0.0334
TTC14_Q96N46_165_DIAHLEITALCPLR (UniProt Q96N46)	0.0661	0.0914
URB2_Q14146_1380_LHNVLFSILQCHPK (UniProt Q14146)	0.199	0.859
TSPYL1_Q9H0U9_375_NQDLICSFFTWFSDHSLPESDK (UniProt Q9H0U9)	0.789	0.39
TUBGCP3_Q96CW5_388_TLAALVDHCQGRK (UniProt Q96CW5)	-0.158	-0.0586
TSFM_P43897_149_FQLLVQQVALGTMMHCQTLK (UniProt P43897)	-0.117	-0.0693
TTC27_Q6P3X3_514_ETPSLYCLLGDVLGDHSCYDK (UniProt Q6P3X3)	-0.201	-0.392
UBR7_Q8N806_374_VQQVELICEYNDLK (UniProt Q8N806)	-0.0738	0.0769
XPA_P23025_126+129_EFMDSYLMNHFDLPTCDNCR (UniProt P23025)	0.169	0.182

Target	probe-labelled cysteine peptide fold change (10 µM)	probe-labelled cysteine peptide fold change (50 µM)
VPS13B_Q7Z7G8_3937_VACDVEVDGVR (UniProt Q7Z7G8)	0.0676	-0.592
WDFY4_Q6ZS81_1763_HHQEEVLQAGLCTEGALLLLEMLK (UniProt Q6ZS81)	0.571	0.181
TXNRD2_Q9NNW7_523_SGLDPTVTGCUG (UniProt Q9NNW7)	-0.465	-2
TXNL1_O43396_135+149_AGCECLNESDEHGFDNCLR (UniProt O43396)	0.0914	-0.234
URB1_O60287_315_ELVHNFLMDLCCSLK (UniProt O60287)	-0.0229	-0.0236
TSR1_Q2NL82_618_AKEELIFHCGFR (UniProt Q2NL82)	0.00999	0.0707
TXN2_Q99757_93_VVNSETPVVVDFHAQWCGPCK (UniProt Q99757)	-0.376	-1.25
TTC37_Q6PGP7_600_DFNCWESLGEAYLSR (UniProt Q6PGP7)	0.0103	-0.0643
TRPM7_Q96QT4_1426_DQETVCSK (UniProt Q96QT4)	-0.118	-0.219
TTC30B_Q8N4P2_619_DSVIQECVQFLEHCELHGR (UniProt Q8N4P2)	0.056	0.655
VCPIP1_Q96JH7_940_HCTFPHLPGK (UniProt Q96JH7)	0.0492	0.0163
VAT1L_Q9HCJ6_253+255_ISAEGVDIVLDCLCGDNTGK (UniProt Q9HCJ6)	0.196	-0.072
UACA_Q9BZF9_481_ALALECER (UniProt Q9BZF9)	-0.0367	0.0956
WDFY4_Q6ZS81_835_QWPDLEERMDEGDAAIMHPGVVCIMVR (UniProt Q6ZS81)	-0.279	-0.333
TTC21B_Q7Z4L5_72_QDVSLCSLLALIYAHK (UniProt Q7Z4L5)	0.155	0.138
TXN2_Q99757_90+93_VVNSETPVVVDFHAQWCGPCK (UniProt Q99757)	-0.411	-1.31
UBR4_Q5T4S7_4146_QAACTIVEALATIPSR (UniProt Q5T4S7)	0.0371	-0.0346
XPC_Q01831_224_NNICSQPDLHAIGLSIIPAR (UniProt Q01831)	-0.0894	0.0467
WDHD1_O75717_781_CVELADLMTQNAVNLAIK (UniProt O75717)	0.0994	0.0632
UBR2_Q8IWV8_1332_VHPNEEDPRVPIMCWGSCAYTIQSIER (UniProt Q8IWV8)	-0.326	-0.616
TXNDC11_Q6PKC3_815_ECLQSEAVLQR (UniProt Q6PKC3)	-0.111	-0.159
UBAP1_Q9NZ09_243_ATLDFKPLHKPNGFITLPQLGNCEK (UniProt Q9NZ09)	-0.241	-0.382
UNC13D_Q70J99_255_CREDQWYPLEPR (UniProt Q70J99)	-0.0799	-0.0552
TTF2_Q9UNY4_1118_FVCEGTVEEK (UniProt Q9UNY4)	-0.132	-0.00382
TTF2_Q9UNY4_50_ATDIPVSHCLLHEDFVVELQGLLLPQDK (UniProt Q9UNY4)	0.0771	0.271
TRMT61A_Q96FX7_209_FCSFSPCIEQVQR (UniProt Q96FX7)	-0.023	-0.323
